{
  "source": "PubChem BioAssay AID371",
  "about": "(SRMLSC, 2006)",
  "note": "Among all 3,300 compounds or so, about 280 (8.5%) were called active. Only a selection was taken, and actives are over-represented in it overall. Unmarked numbers belong to inactive results.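 Rule for the calls: active = mean growth inhibition over the two runs of 50% or more; inactive = mean growth inhibition under 50%.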",
  "data": [
    {"experiment": "A549 NSCLC cell proliferation inhibitors – ATP luminescence, human non-small cell lung line, primary screen (AID 371);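 note: compound exposure lasted 72 h before the ATP read; 0% = untreated cell signal and 100% = no luminescence left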", "conditions": "at 10 µM, active compounds read high", "values": [
      {"compound": "CN1CCc2nc(SCC(=O)OC(C)(C)C)c(C#N)cc2C1", "growth inhibition": "25.1%"},
      {"compound": "O=c1[nH]c(O)c(C=NC2CCN(Cc3ccccc3)CC2)c(=O)[nH]1", "growth inhibition": "6%"},
      {"compound": "CN1CCc2c(c(N3CCCCC3)nc3n[nH]c(N)c23)C1", "growth inhibition": "0.74%"},
      {"compound": "CCN(CC)CCCC(C)N=C(c1ccccc1)c1c(O)n(C)c(=O)n(C)c1=O", "note": "(stereo unspecified)", "growth inhibition": "7.06%"},
      {"compound": "c1ccc2c(c1)[nH]c1cnccc12", "growth inhibition": "-5.8%"},
      {"compound": "Cc1ccc2c(c1)[C@@H]1CN(C)CC[C@@H]1N2C(=O)Nc1cccc(C(F)(F)F)c1", "growth inhibition": "83% (active)"},
      {"compound": "CCN(CC)CCCNC(=O)c1c(O)c2ccccc2n(Cc2ccccc2)c1=O", "growth inhibition": "91.6% (active)"},
      {"compound": "O=P(c1ccccc1)(c1ccccc1)N1CCCCC1", "growth inhibition": "8.66%"},
      {"compound": "O=C(COc1ccc2ccccc2c1)N1CCN(C2CCN(Cc3ccccc3)CC2)CC1", "growth inhibition": "36.9%"},
      {"compound": "COc1cccc(CN2CCN(C(=O)COc3ccc4ccccc4c3)CC2)c1", "growth inhibition": "33.9%"},
      {"compound": "CCCCSP1(=S)NCCCN1", "growth inhibition": "2.57%"},
      {"compound": "O=c1[nH]c(=O)n(C2CCCCC2)c(O)c1C=NCCCn1ccnc1", "growth inhibition": "3.81%"},
      {"compound": "CCN(CC)CCN=Cc1c(O)n(CCc2ccccc2)c(=O)[nH]c1=O", "growth inhibition": "2.4%"},
      {"compound": "COCCOC(=O)C1=C(N)Oc2c(c(=O)oc3ccccc23)[C@@]12C(=O)Nc1ccccc12", "growth inhibition": "-4.66%"},
      {"compound": "CCN(CC)c1ccc(N=Cc2c(O)n(-c3ccccc3C)c(=O)[nH]c2=O)cc1", "growth inhibition": "29.6%"},
      {"compound": "COc1cccc(-n2c(C)nc3ccccc3c2=O)c1", "growth inhibition": "9.28%"},
      {"compound": "O=C(Nc1ccncc1)c1c(O)c2ccccc2n(Cc2ccccc2)c1=O", "growth inhibition": "68.1% (active)"},
      {"compound": "CCCc1nc2ccccc2c(=O)n1-c1ccccc1OC", "growth inhibition": "-0.02%"},
      {"compound": "COc1ccc(C2SCC(=O)Nc3c2c(=O)[nH]n3C2CCCCCC2)cc1", "note": "(stereo unspecified)", "growth inhibition": "25.3%"},
      {"compound": "CC1CN=C(Nc2ccc(N(C)C)cc2)S1", "note": "(stereo unspecified)", "growth inhibition": "0.47%"},
      {"compound": "CCC(=NCCOc1ccc(Cl)cc1)c1c(O)n(C)c(=O)n(C)c1=O", "growth inhibition": "55.2% (active)"},
      {"compound": "CCC(=NCCN1CCCCC1)c1c(O)n(C)c(=O)n(C)c1=O", "growth inhibition": "-4.37%"},
      {"compound": "OCCOCC#CCN1CCOCC1", "growth inhibition": "0.81%"},
      {"compound": "Cc1c2ccncc2c(C)c2c1[nH]c1ccccc12", "growth inhibition": "95% (active)"},
      {"compound": "C[C@H]1CCCC(=O)CCCCCc2cc(O)cc(O)c2C(=O)O1", "growth inhibition": "52.1% (active)"},
      {"compound": "CCOC(=O)c1cc(C)n(CCc2cnc[nH]2)c1C", "growth inhibition": "9.02%"},
      {"compound": "CC1=C(C(=O)OC(C)C)[C@]2(C(=O)N(CC(N)=O)c3ccccc32)C(C#N)=C(N)O1", "growth inhibition": "5.06%"},
      {"compound": "COc1ccc(C(=O)CN2CCOCC2)cc1F", "growth inhibition": "16%"},
      {"compound": "O=c1[nH]c(=O)n(Cc2ccco2)c(O)c1C=NCc1ccc2c(c1)OCO2", "growth inhibition": "18.1%"},
      {"compound": "CCCCC1(CN2CCCC2=O)C(=O)NC(=O)NC1=O", "growth inhibition": "3.02%"},
      {"compound": "C[C@H]1CCC/C=C/C2C[C@H](O)CC2[C@H](O)/C=C/C(=O)O1", "note": "(stereo partly specified)", "growth inhibition": "76% (active)"},
      {"compound": "CC(=NCCO)c1c(O)n(C)c(=O)n(C)c1=O", "growth inhibition": "-4.52%"},
      {"compound": "C[C@@]1(CO)[C@H](O)CC[C@@]2(C)[C@H]1CC[C@H]1C[C@@H]3C[C@@]12CC[C@]3(O)CO", "growth inhibition": "69.6% (active)"},
      {"compound": "CCCCSP1(=S)NCCCO1", "note": "(stereo unspecified)", "growth inhibition": "19.6%"},
      {"compound": "COc1ccc2[nH]cc(CCN(C)C)c2c1", "growth inhibition": "1.86%"},
      {"compound": "OC(Cc1ccccc1)(c1ccccc1)C1CN2CCC1CC2", "note": "(stereo unspecified)", "growth inhibition": "34.4%"},
      {"compound": "CC1=NOC2(C)Nc3ncnn3C(c3ccccc3)C12", "note": "(stereo unspecified)", "growth inhibition": "6.33%"},
      {"compound": "CN1C[C@H](CNC(=O)OCc2ccccc2)C[C@@H]2c3cccc4c3c(cn4C)C[C@H]21", "growth inhibition": "94.7% (active)"},
      {"compound": "CC[C@@H](CO)NC(=O)[C@@H]1C=C2c3cccc4c3c(cn4C)C[C@H]2N(C)C1", "growth inhibition": "4.84%"},
      {"compound": "CCCCCCn1c(O)c(C=NCCCn2ccnc2)c(=O)[nH]c1=O", "growth inhibition": "7.84%"},
      {"compound": "CC1(C)CC(n2[nH]c(=O)c3c2NC(=O)CSC3c2ccccc2)CCO1", "note": "(stereo unspecified)", "growth inhibition": "3.92%"},
      {"compound": "O=c1[nH]c2ccccc2n1CCCN1CCC(n2c(=O)[nH]c3cc(Cl)ccc32)CC1", "growth inhibition": "6%"},
      {"compound": "O=c1[nH]c2ccccc2n1C1CCN(CCCC(c2ccc(F)cc2)c2ccc(F)cc2)CC1", "growth inhibition": "93% (active)"},
      {"compound": "CCOC(=O)[C@]1(C#N)[C@@H]2C=CC(C(C)=O)=CN2[C@@H](C(N)=O)[C@@H]1c1ccsc1", "growth inhibition": "3.86%"},
      {"compound": "Nc1ncc(P(=S)(N2CCOCC2)N2CCOCC2)s1", "growth inhibition": "0.52%"},
      {"compound": "COc1cccc(-n2c(O)c(C=NCCN3CCOCC3)c(=O)[nH]c2=O)c1", "growth inhibition": "-0.53%"},
      {"compound": "CCc1nc(N2CCNCC2)c(C#N)c2c1CSC(C)(C)C2", "growth inhibition": "49.5%"},
      {"compound": "CCCCc1nc(N2CCNCC2)c(C#N)c2c1CSC(C)(C)C2", "growth inhibition": "92% (active)"},
      {"compound": "COc1ccc2c(c1)c(C(=O)O)c(C)n2CC(C)C", "growth inhibition": "-2.88%"},
      {"compound": "COC(=O)C(O)(c1c[nH]c2ccccc12)C(F)(F)F", "note": "(stereo unspecified)", "growth inhibition": "0.63%"},
      {"compound": "O=C(CN1CCN(CCO)CC1)Nc1ccc(Cl)cc1C(=O)c1ccccc1", "growth inhibition": "13.2%"},
      {"compound": "C=CCOC(=O)C1=C(C)OC(N)=C(C#N)C12C(=O)N(CN1CCOCC1)c1ccccc12", "note": "(stereo unspecified)", "growth inhibition": "0.76%"},
      {"compound": "O=c1[nH]c(=O)n(-c2cccc3ccccc23)c(O)c1C=NCCCn1ccnc1", "growth inhibition": "-5.79%"},
      {"compound": "CCN(CC)CCN=C(C)c1c(O)n(-c2ccccc2OC)c(=O)[nH]c1=O", "growth inhibition": "-2.11%"},
      {"compound": "CC(=O)OC1N=C(c2ccccc2)c2ccccc2NC1=O", "note": "(stereo unspecified)", "growth inhibition": "-5.27%"},
      {"compound": "CCN(CC)c1ccc(N=Cc2c(O)n(-c3cc(OC)ccc3OC)c(=O)[nH]c2=O)cc1", "growth inhibition": "26.8%"}
    ]}
  ]
}
